Experimental data reported in PubChem BioAssay AID2058 (Sanford-Burnham Center for Chemical Genomics, 2009).
About 150 (0.052%) of roughly 290,000 compounds were called active. This is one part of a sample in which actives are shown more often than they occur.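 How the source made its calls: active means inhibition of at least 50% with at least 30 cells and total cytoplasm GFP at most 10,000,000; inconclusive means under 30 cells or total GFP of 10,000,000 plus; inactive means the rest.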 Results with a measured potency or affinity are listed apart.

These compounds were tested against G-protein coupled receptor 35 (Homo sapiens) (UniProt Q9HC97) (assay: GPR35 antagonists blocking zaprinast-driven arrestin recruitment, primary screen, imaging, U2OS, beta-arrestin-GFP, zaprinast agonist (AID 2058)). Details: U2OS GPR35 beta-arrestin-GFP translocation imaging, zaprinast antagonism; at 10 µM; stronger effect = higher value.
G-protein coupled receptor 35 (Homo sapiens), sequence (Q9HC97 whole entry, looked up): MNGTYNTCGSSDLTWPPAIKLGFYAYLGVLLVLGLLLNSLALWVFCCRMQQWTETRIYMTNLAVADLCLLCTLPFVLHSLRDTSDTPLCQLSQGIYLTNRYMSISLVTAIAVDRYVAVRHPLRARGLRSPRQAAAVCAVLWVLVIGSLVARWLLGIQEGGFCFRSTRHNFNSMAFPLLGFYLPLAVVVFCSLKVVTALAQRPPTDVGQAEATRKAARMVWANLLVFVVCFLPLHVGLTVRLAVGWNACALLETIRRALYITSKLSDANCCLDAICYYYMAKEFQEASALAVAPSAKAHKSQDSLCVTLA

inhibition, inactive:
COCCN(CC(=O)NC1CCCCC1)C(=O)/C=C/C(=O)c1ccc(OC)cc1O 15.7%
CCc1ccc(/C=C2/SC(=S)N(CCC(=O)Nc3cccnc3)C2=O)cc1 -11.4%
O=C(/C=C/c1ccccc1)NC(NC(=S)Nc1cc(Cl)ccc1Cl)C(Cl)(Cl)Cl (stereo not given) 27.8%
O=C1/C(=C/c2ccc(Cl)cc2)NC(=S)N1Cc1cccnc1 -2.2%
CCOC(=O)CN1CC23C=CC(O2)C(C(=O)NCc2ccccc2OC)C3C1=O (stereo not given) 13.9%
CCn1c2ccccc2c2cc(NC(=O)c3ccc([N+](=O)[O-])cc3)ccc21 -16.2%
Cn1c(SCc2ccc(Br)cc2)nc2c(c1=O)SCC2 -9.1%
COc1ccc(OC)c(N(CC(=O)Nc2ccc3c(c2)OCCO3)S(C)(=O)=O)c1 -8.2%
COc1cc(/C=N/NC(=O)CC2(C)OCCCO2)ccc1OCc1ccc(Cl)cc1Cl 10.6%
CC1=C(C(=O)Nc2ccccc2C(=O)N2CCC(C)CC2)SCCO1 -12.3%
COc1c(S(=O)(=O)Nc2cccnc2)ccc(Cl)c1Cl 0.5%
O=C(CCN1C(=O)/C(=C/c2ccc3c(c2)OCO3)SC1=S)Nc1ccc(C(=O)O)cc1 0.4%
COc1ccc(C)cc1Nc1n[n+](-c2ccccc2)c(-c2ccc(SC)cc2)s1 20.4%
Cc1ccsc1-c1nc(C(N)=O)c2[nH]c(=O)n(-c3ccc(Cl)cc3)c2n1 -1.2%
Cc1cccc(N=Cc2cc(Br)cc(Cl)c2O)c1 -33.9%
CCN(CC)C(=O)c1ccc(-c2nnc(Nc3ccc(C(=O)NC)cc3)c3ccccc23)cc1 5%
CC1CCCC(C)N1C(=O)c1cc2ncc(CCCl)cn2n1 (stereo not given) -11.5%
Cc1ccc(/C(C#N)=C\c2ccc(N3CCOCC3)o2)cc1 27.2%
O=C1C=CC(=O)N1Cc1ccccc1 4.8%
CCOC(=O)CC1C(=O)NCCN1c1nc2ccc(C)cn2c(=O)c1/C=C1\SC(=S)N(CC(C)C)C1=O (stereo not given) 21.7%
CN1CCc2nc(NC(=O)c3cccc(OC(F)F)c3)sc2C1 4.4%
CC[n+]1c(/C=C/c2ccc(N(C)C)cc2)ccc2ccccc21 6.3%
COc1cc(N2CCCC2)c(OC)cc1/C=C(/C#N)c1cccc(F)c1 30.4%
O=C(Nc1ccc(C2=NCCN2)cc1)c1ccc(Cl)c(C(=O)Nc2ccc(C3=NCCN3)cc2)c1 13.7%
N#C/C(=C/c1ccc(N2CCOCC2)o1)c1ccc(Cl)cc1 -12.2%
CCN(CC(=O)NC1CCS(=O)(=O)C1)c1nc(-c2ccccc2)nc2ccccc12 (stereo not given) 1.8%
COc1ccc([C@@H]2[C@H]3CN(C(C)=O)CC=C3C(C#N)=C(N)C2(C#N)C#N)c2ccccc12 -18.9%
Cc1cccc(Oc2ncnc3onc(C)c23)c1 -0.9%
Cc1[nH]c(=O)[nH]c(=O)c1S(=O)(=O)N1CCCC(C(=O)N2CCN(c3ccccc3Cl)CC2)C1 (stereo not given) 3.5%
COc1ccccc1OCCNC(=O)Nc1cc(F)c(F)cc1Cl 3.6%
Cc1cc(-c2nn(-c3ccccc3F)cc2CN2CCCC(CO)C2)c(C)s1 (stereo not given) 19.6%
O=C(Nc1cc([N+](=O)[O-])ccc1N1CCCC1)c1ccco1 -5%
CC1=CC(C)(C)N(C)C(=O)N1c1ccc(Cl)cc1 20.7%
O=C(Cn1cncn1)N/N=C/c1cccnc1 -13.5%
COc1ccc(-c2nnn(CC(=O)N(CCCO)C(C(=O)NC3CCCC3)c3ccc(F)cc3)n2)cc1 (stereo not given) 4%
CC(C)NC(=O)/C(C#N)=C/c1ccc(N(C)C)o1 19.2%
O=C(CSc1nc(O)c(C2CCCCC2)c(=O)[nH]1)Nc1ccccc1Cl -1.9%
Cc1ccc2nc(/C(C#N)=C/c3ccccc3C(=O)O)[nH]c2c1 -7.1%
O=S(=O)(Nc1nc2ccccc2s1)c1cc(F)ccc1F -10.3%
Cc1noc(C)c1C(=O)OCC(=O)c1c(N)n(CC(C)C)c(=O)n(C)c1=O -3.5%
CCOc1ccc(NC(=O)C(C)Oc2ccccc2C(=O)Nc2cccc(Cl)c2Cl)cc1 (stereo not given) 12.3%
CSc1ccc(C2c3[nH]c4ccccc4c3CCN2C(=O)c2ccnn2C)cc1 (stereo not given) -11.7%
Cc1ccccc1COc1ccc2oc(C)c(C(=O)O)c2c1 -10.4%
COc1ccc(-c2cc3c(=O)n(CC(=O)NC4CCN(Cc5ccccc5)CC4)ncn3n2)cc1 19.6%
CC(=O)c1ccc(N2CCN(c3ncc(C(F)(F)F)cc3Cl)CC2)cc1 -3.2%
CC(C)c1ccc(C2C3CSCC=C3C(C#N)=C(N)C2(C#N)C#N)cc1 (stereo not given) -18.5%
Cc1ccc(CCNC(=O)CCS(=O)(=O)c2ccc(Br)cc2)cc1 3.1%
CC(=O)N1CCc2cc(S(=O)(=O)CCC(=O)N3CCN(c4ccccc4F)CC3)ccc21 6.2%
Cc1nc(N2CCC(C)CC2)c2c(C)c(C(=O)Nc3ccc(C)c(F)c3)sc2n1 24.7%
CC1CCN(S(=O)(=O)c2cccc(S(=O)(=O)N3CCCC3)c2)CC1 4.8%
O=c1c(Cc2ccc(F)cc2)c(O)ccn1Cc1cccc(Cl)c1 -9.1%
COc1ccc(/C=C2\Cc3ccccc3C2=O)cc1OC 10.6%
O=C(CNC(=O)N1CC(=O)Nc2ccccc21)Nc1ccc(F)c(Cl)c1 -6.4%
COc1ccc(C(=O)/C=C/c2ccc(N(C)C)cc2)c(OC)c1 21.5%
O=C(/C=C/c1ccc2ccccc2n1)c1cc(Cl)ccc1O 7.6%
CCc1ccc(C(C)NC(=O)c2ccc3c(c2)OCO3)cc1 (stereo not given) -12.5%
O=C(Nc1ccc(Cl)cn1)c1ccc(Oc2ccccc2)cc1 0.8%
O=C(NCCN1CCN(c2ccccc2)CC1)C1CCN(S(=O)(=O)N2CCOCC2)CC1 17.1%
CC(C)S(=O)(=O)C1=NSC2=NC(=O)/C(=C\c3ccc(-c4cccc(C(=O)O)c4)o3)C(=N)N21 -1.8%
CCOC(=O)N1CCN(C(=O)COC(=O)c2ccc(O)cc2O)CC1 -5.5%
N#C/C(=C\c1ccc(N2CCOCC2)o1)c1ccccc1 19.5%
O=C(CCCN1C(=O)/C(=C/c2ccco2)SC1=S)Nc1cccc(C(=O)O)c1 5.8%
O=C(O)c1ccc(CSc2nc3ccc(NC(=O)c4ccccc4C(=O)O)cc3s2)cc1 -3.4%
O=C(Nc1ccc(N2CCOCC2)cc1)c1ccc([N+](=O)[O-])cc1 14.4%
C=CCSc1n[nH]c(-c2cccs2)n1 13.6%
CCN(CC)c1ccc2c(Cl)cc(=O)oc2c1 4.5%
CC(C)c1ccc(C(=O)NC(=S)Nc2ccc3[nH]c(=O)[nH]c3c2)cc1 -6.7%
C=CCn1c(SCC(=O)Nc2ccc(Cl)cn2)nnc1C1CC1 -2.5%
CCN1/C(=C/C=C/C=C/c2sc3ccccc3[n+]2CC)Sc2ccccc21 58.9%
COc1ccc(N2CCN(C3CC(=O)N(Cc4ccccc4)C3=O)CC2)cc1 (stereo not given) 6.4%
CN(C(=O)c1ccc2ccccc2c1)c1ccccn1 13.4%
O=C(CSc1nnc(C2CCCCC2)o1)N1CCCCC1 11.7%
O=c1c(Cl)c(Cl)cnn1Cc1ccc(F)cc1 49.1%
CC(=O)N1CC=C2C(C#N)=C(N)C(C#N)(C#N)C(C)C2C1 (stereo not given) 13.2%
CC1(C)CC(NCCN2CCN(C3=CC(=C(C#N)C#N)CC(C)(C)C3)CC2)=CC(=C(C#N)C#N)C1 -1%
O=C(CCN1C(=O)/C(=C\c2ccccc2)SC1=S)Nc1ccc(C(=O)O)cc1 27.2%
CCOc1ccccc1N(C)C(=O)Cn1ncc2c([nH]c3ccc(C)cc32)c1=O -6.9%

inhibition, active:
CC[n+]1ccc(/C=C/c2ccc(N(C)C)cc2)c2ccccc21 103%
O=C(Nc1ccc(C2=NCCN2)cc1)c1ccc(C(=O)Nc2ccc(C3=NCCN3)cc2)c(Cl)c1 101%
COc1cc(/C=C2/SC(=S)N(Cc3ccccc3)C2=O)cc(Cl)c1O 74.4%
CCC(NC(=O)NC1CCCCC1)c1ccccc1 (stereo not given) 103%
Cn1cc(/C=C/c2cc[n+](C)cc2)c2cc(Cl)ccc21 54.7%
CC(=O)N1C=Cc2c(c(C)c3c([nH]c4ccccc43)c2C)C1 71.5%
CSc1nc2ccccc2cc1/C=C(\C#N)c1cccc(C)c1 55.3%
CC(/C=C1\SC(=S)N(CCCC(=O)Nc2ccc(C(=O)O)cc2)C1=O)=C\c1ccccc1 114%
O=C(/C=C/c1ccncc1)c1cc(Cl)ccc1O 96.6%
CCCN1CC=C2C(C#N)=C(N)C(C#N)(C#N)C(c3cccc(OC)c3OC)C2C1 (stereo not given) 101%
CCCC1C2CN(C(C)C)CC=C2C(C#N)=C(N)C1(C#N)C#N (stereo not given) 112%
C(/C=C/C=C/Nc1ccccc1)=Nc1ccccc1 90.5%
CN1CC=C2C(C#N)=C(N)C(C#N)(C#N)[C@H](c3ccoc3)[C@H]2C1 74.6%
